Measurements from PubChem BioAssay.
Several values for one entry are separate records, joined by “and”; a condition that tells them apart may be missing. Identical values can stand only once. Activity calls are given as the source filed them.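 How the source made its calls, unless noted: active means thallium flux through the channel raised or lowered by more than 3 SD from vehicle-only wells, actives on both sides; inactive means the rest.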

Assays:
[1] = P. berghei load reduction in hepatocytes – cell-based, HepG2, luciferase luminescence, HepG2 viability, primary screen (AID 624349; in the data active means parasite load remaining mostly below about 12%, no sharp cut-off; inactive means mostly above about 10%;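 further: 100% = mean of DMSO negative control wells on the same plate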); settings: P. berghei liver stage in HepG2, luciferase luminescence, concentration not given here; parasite load remaining: stronger effect = lower value; viability: measured here: HepG2 viability without parasites
[2] = signal quenchers or enhancers, Cy5 substrate/SSB – biochemical, NIH Clinical Collection, E. coli SSB, artefact control for HCV NS3 helicase inhibitor project (AID 743268; call rule not given here); settings: Cy5-oligo bound E. coli SSB, fluorescence interference
[3] = test system: Hepatitis C virus NS3 helicase; experiment: blockers of NS3h binding to DNA – biochemical, fluorescence polarization, NIH Clinical Collection, primary screen (AID 743270; call rule not given here); settings: NS3 helicase binding to Cy5-dT15 DNA, stronger effect = higher value, concentration not given here
[4] = biological target: Single-stranded DNA-binding protein (Escherichia coli (strain K12)) (UniProt P0AGE0); experiment: SSB-ssDNA binding inhibitors – biochemical, fluorescence polarization, NIH Clinical Collection, counter-screen for HCV NS3 helicase inhibitor project (AID 743271; in the data active means inhibition above about 28%); settings: E. coli SSB-DNA binding, stronger effect = higher value, concentration not given here
[5] = compounds distorting NS3 helicase fluorescence signal – biochemical, NIH Clinical Collection, artefact control for HCV NS3 helicase inhibitor project (AID 743272; call rule not given here;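 further: HCV NS3 helicase with a Cy5 labelled single stranded DNA probe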); settings: fluorescence interference counterscreen, HCV NS3 helicase assay; stronger effect = lower value
[6] = EMT-state selective cytotoxicity in co-culture – imaging, PC-3E GFP, TEM4-18 mCherry, primary screen (AID 1345086;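 active means compounds killing one labelled cell type while sparing the other, by normalised counts and ratio limits, not self-fluorescent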;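 further: cells exposed to compound for 72 h before imaging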;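 on red/green cell ratio (normalised): normalised mesenchymal count divided by normalised epithelial count so high means epithelial killing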); settings: PC-3E GFP / TEM4-18 mCherry co-culture, imaging cell counts, at 1 µM
[7] = viability loss with induced miR-34 in A549 – imaging, A549 dox-inducible miR-34, nuclei and caspase counts, primary screen (AID 1347080;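 active means compounds whose cell count with miR-34 switched on is under 0.7 times the count with it off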); settings: A549 miR-34 inducible, Hoechst nuclei count, 48 h
[8] = MELAS cybrid and Rieske KO viability enhancers – cell-based, MELAS cybrids, Rieske KO mouse fibroblasts, CellTiter-Glo, primary screen (AID 1508586;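 active means mean z-score across replicates of 1.96 or higher in either the MELAS or the Rieske mutant cell line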;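 further: z relative to plate mean and SD of compound and empty wells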); settings: low glucose
[9] = test system: F380Y; experiment: BK channel mutant inhibitors and activators – cell-based, U2OS BacMam, thallium flux, beta subunits, selectivity assay, profiling panel (AID 1259406); settings: U2OS BacMam BK variants, at 30 µM;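 further: initial slope of Thallos dye fluorescence rise after thallium is added; log ratio against the mean of 0.3% DMSO vehicle wells on the same plate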
[10] = test system: F380Y/beta1; experiment: as above; settings: U2OS BacMam BK variants, at 30 µM
[11] = test system: F380Y/beta2Delta; experiment: as above; settings: U2OS BacMam BK variants, at 30 µM
[12] = test system: F380Y/beta4; experiment: as above; settings: U2OS BacMam BK variants, at 30 µM
[13] = biological target: Calcium-activated potassium channel subunit alpha-1 (Homo sapiens) + Leucine-rich repeat-containing protein 26 (Homo sapiens) (UniProt Q12791+Q2I0M4); experiment: as above; settings: U2OS BacMam BK variants, F380Y/Slo1WT/gamma1, at 30 µM
Chain of Calcium-activated potassium channel subunit alpha-1 (Homo sapiens) + Leucine-rich repeat-containing protein 26 (Homo sapiens) (Q2I0M4 whole entry, looked up, one chain of several): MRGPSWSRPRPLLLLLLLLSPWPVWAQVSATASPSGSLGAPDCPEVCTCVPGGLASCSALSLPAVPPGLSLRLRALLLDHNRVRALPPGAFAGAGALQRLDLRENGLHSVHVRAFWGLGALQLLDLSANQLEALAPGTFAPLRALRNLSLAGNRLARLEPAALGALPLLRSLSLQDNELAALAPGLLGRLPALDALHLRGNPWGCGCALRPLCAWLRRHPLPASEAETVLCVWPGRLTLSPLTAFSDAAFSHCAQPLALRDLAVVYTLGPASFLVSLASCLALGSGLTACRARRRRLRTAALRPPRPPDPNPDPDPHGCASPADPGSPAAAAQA

[14] = test system: R275C; experiment: as above; settings: U2OS BacMam BK variants, at 30 µM
[15] = test system: R275C/beta1; experiment: as above; settings: U2OS BacMam BK variants, at 30 µM
[16] = test system: R275C/beta2Delta; experiment: as above; settings: U2OS BacMam BK variants, at 30 µM
[17] = test system: R275C/beta4; experiment: as above; settings: U2OS BacMam BK variants, at 30 µM
[18] = test system: R275C/Slo1WT/beta2; experiment: as above; settings: U2OS BacMam BK variants, at 30 µM
[19] = modulation of C. elegans fzo-1 (AID 1259413; call rule not given here;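 further: fzo-1 mutant C. elegans worms in liquid wells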); settings: C. elegans fzo-1 modulator screen, mean read-out; stronger effect = higher value
[20] = stronger effect = lower value, cell number ratio, induced over uninduced
[21] = measured here: relative caspase fold change +Dox/-Dox
[22] = measured here: total cells with miR-34 induction, stronger effect = lower value
[23] = measured here: total cells without miR-34 induction
[24] = MELAS cybrid survival, CellTiter-Glo 48 h, stronger effect = higher value
[25] = Rieske KO mouse fibroblast survival, CellTiter-Glo 72 h

CCCc1nc(C(C)(C)O)c(C(=O)O)n1Cc1ccc(-c2ccccc2-c2nn[nH]n2)cc1
parasite load remaining [1]: 103% (inactive) | viability [1]: 69% | fluorescence ratio [2]: 1.02 (inactive) | inhibition [3]: 1.19% (inactive) | inhibition [4]: -0.1% (inactive) | fluorescence ratio [5]: 0.93 (inactive) | red/green cell ratio (normalised) ([6]; actives lie on both sides, counts scaled to control wells, 1 = unselective): 1.01 (inactive) | normalised cell number ([6]; measured here: epithelial PC-3E GFP cell survival): 1.21 | normalised cell number ([6]; measured here: mesenchymal TEM4-18 mCherry cell survival): 1.22 | fold change [7, 20]: 0.897 (inactive) and 0.859 (inactive) | fold change [7, 21]: 2.28 and 0.39 | cell count [7, 22]: 9480 and 8420 | cell count [7, 23]: 10600 and 9810 | z-score [8, 24]: 0.347 (inactive) | z-score [8, 25]: -0.184 | log fold change Tl+ flux [9]: -0.0187 (inactive) | log fold change Tl+ flux [10]: 0.00703 (inactive) | log fold change Tl+ flux [11]: 0.0323 (inactive) | log fold change Tl+ flux [12]: -0.0244 (inactive) | log fold change Tl+ flux [13]: 0.0466 (inactive) | log fold change Tl+ flux [14]: 0.0686 (inactive) | log fold change Tl+ flux [15]: 0.00561 (inactive) | log fold change Tl+ flux [16]: 0.0191 (inactive) | log fold change Tl+ flux [17]: -0.0131 (inactive) | log fold change Tl+ flux [18]: -0.0157 (inactive)

O=C(O[C@H]1[C@H](Oc2ccccc2COC(=O)C2(O)C=CCCC2=O)O[C@H](CO)[C@@H](O)[C@@H]1O)c1ccccc1 (stereo partly specified)
parasite load remaining [1]: 48.8% (inactive) | viability [1]: 72.8% | fluorescence ratio [2]: 1 (inactive) | inhibition [3]: -0.22% (inactive) | inhibition [4]: -2.76% (inactive) | fluorescence ratio [5]: 0.99 (inactive) | mean signal [19]: 249 (inactive) | log fold change Tl+ flux [9]: 0.0202 (inactive) | log fold change Tl+ flux [10]: 0.0124 (inactive) | log fold change Tl+ flux [11]: -0.0274 (inactive) | log fold change Tl+ flux [12]: 0.0177 (inactive) | log fold change Tl+ flux [13]: -0.0394 (inactive) | log fold change Tl+ flux [14]: 0.00346 (inactive) | log fold change Tl+ flux [15]: 0.0475 (inactive) | log fold change Tl+ flux [16]: 0.0175 (inactive) | log fold change Tl+ flux [17]: 0.0193 (inactive) | log fold change Tl+ flux [18]: 0.0101 (inactive)

C[C@]12CC3CC(N)(C1)C[C@@](C)(C3)C2
parasite load remaining [1]: 113% (inactive) and 58.5% (inactive) | viability [1]: 85.8% and 102% | fluorescence ratio [2]: 1.06 (inactive) | inhibition [3]: 0.4% (inactive) | inhibition [4]: -0.87% (inactive) | fluorescence ratio [5]: 0.95 (inactive) | fold change [7, 20]: 0.918 (inactive) and 0.871 (inactive) | fold change [7, 21]: 1.34 and 1.17 | cell count [7, 22]: 9680 and 10100 | cell count [7, 23]: 10500 and 11600 | z-score [8, 24]: -0.593 (inactive) | z-score [8, 25]: -0.282 | log fold change Tl+ flux [9]: -0.00548 (inactive) | log fold change Tl+ flux [10]: -0.0368 (inactive) | log fold change Tl+ flux [11]: 0.033 (inactive) | log fold change Tl+ flux [12]: 0.0342 (inactive) | log fold change Tl+ flux [13]: -0.0162 (inactive) | log fold change Tl+ flux [14]: 0.0086 (inactive) | log fold change Tl+ flux [15]: -0.0112 (inactive) | log fold change Tl+ flux [16]: -0.0288 (inactive) | log fold change Tl+ flux [17]: -0.00234 (inactive) | log fold change Tl+ flux [18]: -0.0124 (inactive)

CCC(=C(c1ccccc1)c1ccc(OCCN(C)C)cc1)c1ccccc1
parasite load remaining [1]: -1.78% (inactive) | viability [1]: 31.4% | fluorescence ratio [2]: 1.01 (inactive) | inhibition [3]: 0.45% (inactive) | inhibition [4]: 7.15% (inactive) | fluorescence ratio [5]: 0.9 (inactive) | fold change [7, 20]: 0.958 (inactive) and 0.928 (inactive) | fold change [7, 21]: 2.28 and 0.707 | cell count [7, 22]: 4730 and 2790 | cell count [7, 23]: 4930 and 3010 | z-score [8, 24]: 5.74 (active) | z-score [8, 25]: 11.9 | log fold change Tl+ flux [9]: -0.00968 (inactive) | log fold change Tl+ flux [10]: -0.0043 (inactive) | log fold change Tl+ flux [11]: -0.0174 (inactive) | log fold change Tl+ flux [12]: -0.00798 (inactive) | log fold change Tl+ flux [13]: -0.0114 (inactive) | log fold change Tl+ flux [14]: -0.00676 (inactive) | log fold change Tl+ flux [15]: -0.0153 (inactive) | log fold change Tl+ flux [16]: -0.0428 (inactive) | log fold change Tl+ flux [17]: 0.00537 (inactive) | log fold change Tl+ flux [18]: 0.0353 (inactive)

COc1cc(/C=C/c2ccc(O)cc2)cc(OC)c1
parasite load remaining [1]: 117% (inactive) | viability [1]: 70.6% | fluorescence ratio [2]: 0.96 (inactive) | inhibition [3]: 5.94% (inactive) | inhibition [4]: 9.14% (inactive) | fluorescence ratio [5]: 0.99 (inactive) | mean signal [19]: 227 (inactive) | log fold change Tl+ flux [9]: -1.03 (active) | log fold change Tl+ flux [10]: -0.986 (active) | log fold change Tl+ flux [11]: -1.01 (active) | log fold change Tl+ flux [12]: -0.813 (active) | log fold change Tl+ flux [13]: -0.744 (active) | log fold change Tl+ flux [14]: -0.927 (active) | log fold change Tl+ flux [15]: -0.11 (active) | log fold change Tl+ flux [16]: -0.000996 (inactive) | log fold change Tl+ flux [17]: 0.05 (inactive) | log fold change Tl+ flux [18]: -0.108 (active)

O=c1[nH]c2ccccc2c2ccccc12
fold change [7, 20]: 0.926 (inactive) and 0.97 (inactive) | fold change [7, 21]: 0.939 and 0.926 | cell count [7, 22]: 7660 and 2830 | cell count [7, 23]: 8280 and 2920 | log fold change Tl+ flux [9]: 0.027 (inactive) | log fold change Tl+ flux [10]: 0.0377 (inactive) | log fold change Tl+ flux [11]: 0.0285 (inactive) | log fold change Tl+ flux [12]: 0.0704 (inactive) | log fold change Tl+ flux [13]: -0.0148 (inactive) | log fold change Tl+ flux [14]: 0.0279 (inactive) | log fold change Tl+ flux [15]: -0.057 (inactive) | log fold change Tl+ flux [16]: 0.0385 (inactive) | log fold change Tl+ flux [17]: -0.0579 (inactive) | log fold change Tl+ flux [18]: -0.0287 (inactive)

CN1C2CCC1CC(OC(c1ccccc1)c1ccccc1)C2 (stereo unspecified)
parasite load remaining [1]: 25.8% (inactive) and 92.2% (inactive) and 42.8% (inactive) | viability [1]: 81.7% and 71.5% and 99.9% | fluorescence ratio [2]: 1.04 (inactive) | inhibition [3]: -5.91% (inactive) | inhibition [4]: -4.29% (inactive) | fluorescence ratio [5]: 1.01 (inactive) | mean signal [19]: 197 (inactive) | z-score [8, 24]: -0.325 (inactive) | z-score [8, 25]: -0.171 | log fold change Tl+ flux [9]: 0.117 (active) | log fold change Tl+ flux [10]: 0.0778 (inactive) | log fold change Tl+ flux [11]: 0.124 (active) | log fold change Tl+ flux [12]: 0.212 (active) | log fold change Tl+ flux [13]: 0.00637 (inactive) | log fold change Tl+ flux [14]: -0.0804 (inactive) | log fold change Tl+ flux [15]: 0.237 (active) | log fold change Tl+ flux [16]: 0.0793 (inactive) | log fold change Tl+ flux [17]: 0.252 (active) | log fold change Tl+ flux [18]: 0.0196 (inactive)
